Results published in PubChem BioAssay (Tox21).
Several values for one entry are separate records, joined by “and”; a condition that tells them apart may be missing. Identical values can stand only once. Records with an inconclusive call do not appear. Activity calls are given as the source filed them. The call rests on the fitted dose curve; in most records, active means well fitted curve in the direction sought with a large enough effect in the repeat runs; inconclusive means weak or mixed curves; inactive means no such curve, though single readings can be large; an effect the other way counts as inactive or inconclusive.

Tests used:
[1] = qHTS assay to identify small molecule antagonists of the glucocorticoid receptor (GR) signaling pathway - cell viability counter screen (AID 720693); further: nearly all actives have a fitted effect of over 55% in size; further: potency means the concentration at half of the fitted maximal effect
[2] = qHTS assay for identifying genotoxic compounds that show differential cytotoxicity against isogenic chicken DT40 cell lines with known DNA damage response pathways - wild type cell line (AID 743012); further: nearly all actives have a fitted effect of over 60% in size; further: potency means the concentration at half of the fitted maximal effect
Outline: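 Using parental DT40 (300 cells/well), compounds delivered in DMSO incubate 40 h at 37 C/5% CO2. CellTiter-Glo reagent then stands 30 min at room temperature, and luminescence gives cell viability.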

[3] = qHTS assay to identify small molecule antagonists of the androgen receptor (AR) signaling pathway using the MDA cell line - cell viability counter screen (AID 743041; further: nearly all actives have a fitted effect of over 45% in size; further: potency means the concentration at half of the fitted maximal effect)
Outline: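 R1881-driven MDA-kb2 AR-luc cells, 3,000/well, were dosed with library compounds for 16 h; cell health came from CellTiter-Fluor fluorescence in the reporter wells.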

[4] = qHTS assay to identify small molecule antagonists of the thyroid receptor (TR) signaling pathway (AID 743065); further: nearly all actives have a fitted effect of over 55% in size; further: potency means the concentration at half of the fitted maximal effect
Outline: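 Antagonism measured as loss of luciferase signal in GH3 cells stably carrying a TRE-luciferase reporter, co-treated with compound and T3 (1 nM final) for 23.5 h at 37 C. Viability was read in the same well by CellTiter-Fluor.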

[5] = qHTS assay for identifying genotoxic compounds that show differential cytotoxicity against isogenic chicken DT40 cell lines with known DNA damage response pathways - Rev3 mutant cell line (AID 743014); further: nearly all actives have a fitted effect of over 55% in size; further: potency means the concentration at half of the fitted maximal effect
[6] = qHTS assay for identifying genotoxic compounds that show differential cytotoxicity against isogenic chicken DT40 cell lines with known DNA damage response pathways - Rad54/Ku70 mutant cell line (AID 743015); further: nearly all actives have a fitted effect of over 60% in size; further: potency means the concentration at half of the fitted maximal effect
[7] = qHTS assay to identify small molecule antagonists of the androgen receptor (AR) signaling pathway - cell viability counter screen (AID 743033; further: nearly all actives have a fitted effect of over 45% in size; further: potency means the concentration at half of the fitted maximal effect)
[8] = target: Androgen receptor (Homo sapiens) (UniProt P10275); assay: qHTS assay to identify small molecule antagonists of the androgen receptor (AR) signaling pathway using the MDA cell line (AID 743042; further: nearly all actives have a fitted effect of over 55% in size; further: potency means the concentration at half of the fitted maximal effect)
Outline: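 Antagonist mode: compounds plus R1881 agonist added to MDA-kb2 AR-luc cells, incubated 16 h at 37C. Luciferase reporter luminescence quantified, with multiplexed CellTiter-Fluor readout for cell viability.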

[9] = qHTS assay to identify small molecule antagonists of the thyroid receptor (TR) signaling pathway - cell viability counter screen (AID 743064); further: nearly all actives have a fitted effect of over 50% in size; further: potency means the concentration at half of the fitted maximal effect
Outline: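 GH3.TRE-Luc rat pituitary cells carrying a TRE-luciferase reporter were treated with compound plus 1 nM T3 (final) for 23.5 h at 37 °C. Viability was then read in the same wells by CellTiter-Fluor fluorescence after a further 30 min.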

[10] = target: Androgen receptor (Homo sapiens) (UniProt P10275); assay: qHTS assay to identify small molecule agonists of the androgen receptor (AR) signaling pathway using the MDA cell line (AID 743040; further: nearly all actives have a fitted effect of over 20% in size)
Outline: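 After a 5 h incubation at 37C and 0% CO2, MDA-kb2 reporter cells were dosed with compounds in DMSO and kept 16 h under the same conditions. Luciferase activity was then read as luminescence with ONE-Glo.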

Measured: Potency

Chain of Androgen receptor (Homo sapiens) (P10275 whole entry, looked up): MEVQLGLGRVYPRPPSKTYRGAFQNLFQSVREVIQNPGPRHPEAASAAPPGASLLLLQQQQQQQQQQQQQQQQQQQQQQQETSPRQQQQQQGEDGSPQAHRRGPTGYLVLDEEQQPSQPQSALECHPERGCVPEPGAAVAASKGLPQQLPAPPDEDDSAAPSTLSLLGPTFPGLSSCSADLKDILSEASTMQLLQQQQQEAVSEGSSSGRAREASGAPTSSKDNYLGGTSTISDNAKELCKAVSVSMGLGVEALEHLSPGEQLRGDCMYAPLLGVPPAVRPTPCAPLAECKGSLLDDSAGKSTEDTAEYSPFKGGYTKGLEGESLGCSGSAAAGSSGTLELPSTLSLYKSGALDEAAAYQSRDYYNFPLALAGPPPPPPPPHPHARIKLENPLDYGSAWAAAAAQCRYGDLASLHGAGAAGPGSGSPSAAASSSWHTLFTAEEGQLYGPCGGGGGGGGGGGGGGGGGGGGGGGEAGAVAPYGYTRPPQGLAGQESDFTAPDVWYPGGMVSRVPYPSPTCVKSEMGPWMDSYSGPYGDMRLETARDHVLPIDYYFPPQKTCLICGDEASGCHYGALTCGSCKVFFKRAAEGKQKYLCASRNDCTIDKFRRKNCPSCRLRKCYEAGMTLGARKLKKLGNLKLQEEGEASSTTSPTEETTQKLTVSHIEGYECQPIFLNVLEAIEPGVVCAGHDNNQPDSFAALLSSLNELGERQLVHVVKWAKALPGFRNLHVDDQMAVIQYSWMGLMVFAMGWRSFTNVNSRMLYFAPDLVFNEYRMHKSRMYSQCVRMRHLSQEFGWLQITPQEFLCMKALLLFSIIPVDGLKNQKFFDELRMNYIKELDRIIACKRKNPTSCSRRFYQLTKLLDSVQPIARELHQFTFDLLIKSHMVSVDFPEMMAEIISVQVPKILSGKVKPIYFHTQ

c1cc2c3c(c1)ccc1cccc(c13)C2
inactive: [1] | [2] | [3] | [4]

O=Cc1ccc(F)cc1
active: [5] 19.3 µM | [6] 19.3 µM
not listed: [2] | [10]
inactive: all other assays above

CN1[C@@H]2CC[C@H]1CC(OC(=O)C(CO)c1ccccc1)C2 (some centres undefined)
inactive: [1] | [3] | [9]

Cc1c(-c2ccc(O)cc2)n(Cc2ccc(OCCN3CCCCCC3)cc2)c2ccc(O)cc12
inactive: [1]
active: [2] 11.9 µM | [6] 13.3 µM | [9] 9.44 µM

CC(NCCC(c1ccccc1)c1ccccc1)c1ccccc1 (centres undefined)
inactive: [10]
active: [2] 2.98 µM | [5] 4.22 µM | [6] 5.31 µM | [7] 21.3 µM | [3] 23.7 µM | [8] 23.7 µM

CCOC(=O)COc1ccc(C)cc1
inactive: [1] | [6] | [7] | [3] | [9]

CN(C)CCOC(c1ccccc1)c1ccccc1 (tested in a mixture with another compound)
active: [4] 61.6 µM
inactive: [1] | [3]

C[C@H]1O[C@@H](O[C@H]2[C@@H](O)C[C@H](O[C@H]3[C@@H](O)C[C@H](O[C@H]4CC[C@@]5(C)[C@H](CC[C@@H]6[C@@H]5C[C@@H](O)[C@]5(C)[C@@H](C7=CC(=O)OC7)CC[C@]65O)C4)O[C@@H]3C)O[C@@H]2C)C[C@H](O)[C@@H]1O
inactive: [3]
active: [2] 596 nM and 344 nM and 854 nM | [5] 596 nM and 172 nM and 428 nM | [6] 750 nM and 217 nM and 381 nM | [7] 84.9 nM and 15.5 nM and 30.6 nM

CCCCCCC(C)OC(=O)COc1nc(F)c(Cl)c(N)c1Cl (centres undefined)
inactive: [7]
active: [2] 43.3 µM | [5] 38.6 µM | [6] 38.6 µM

Oc1ccc(-c2ccc(O)cc2)cc1
active: [5] 17.3 µM | [6] 24.5 µM
inactive: [1] | [7] | [3] | [9] | [4]

C=CC(=O)OCCC#N
inactive: [1] | [5] | [3] | [8]
active: [4] 54.8 µM

CCCCCCCCCCCC(=O)N(CC)CC
inactive: [1] | [3] | [4]

COC(=O)[C@]1(C)CCC[C@@]2(C)[C@H]1CC=C1C=C(C(C)C)CC[C@@H]12
active: [6] 61.1 µM | [9] 48.6 µM | [4] 43.3 µM
inactive: [1] | [3]

COC(=O)C1=C(C)NC(C)=C(C(=O)OCCCN2CCC(c3ccccc3)(c3ccccc3)CC2)C1c1cccc([N+](=O)[O-])c1 (centres undefined)
inactive: [10]
active: [2] 4.73 µM | [5] 6.68 µM | [6] 6.68 µM | [7] 21.3 µM | [9] 11.9 µM | [4] 7.5 µM

CCNc1nc(NC(C)CC)nc(OC)n1 (centres undefined)
inactive: [1] | [7] | [3] | [9] | [4]

CCOC(=O)[C@@](C)(N)Cc1ccc(O)c(O)c1
inactive: [1] | [6] | [3] | [9] | [4]

O=C(O)Cc1ccc(OCCNC[C@H](O)c2ccccc2)cc1
inactive: [1] | [7] | [3] | [8] | [9] | [4]

Nc1cc(Cl)c([N+](=O)[O-])cc1O
inactive: [1] | [7] | [4]

CCOC(=O)C1=C(C)NC(C)=C(C(=O)OCC)C1c1ccccc1/C=C/C(=O)OC(C)(C)C
active: [2] 2.66 µM | [5] 3.76 µM | [6] 5.96 µM | [9] 13.3 µM | [4] 10.6 µM
inactive: [7] | [10] | [3]

COc1cc(C=C2CCC/C(=C\c3ccc(O)c(OC)c3)C2=O)ccc1O
active: [1] 23.9 µM | [2] 8.41 µM | [6] 9.44 µM | [8] 21.1 µM | [4] 6.68 µM

CC(CN(C)C)CN1c2ccccc2CCc2ccccc21 (centres undefined)
active: [2] 11.4 µM | [4] 11.4 µM
inactive: [1] | [3]

Cc1nc(Nc2ncc(C(=O)Nc3c(C)cccc3Cl)s2)cc(N2CCN(CCO)CC2)n1
inactive: [1]
active: [2] 5.96 µM | [6] 6.68 µM | [9] 18.8 µM | [4] 18.8 µM

NCCCC(O)(P(=O)(O)O)P(=O)(O)O
inactive: [1] | [3]

CC(C)OC(=O)c1cc(C(=O)OC(C)C)cc([N+](=O)[O-])c1
active: [6] 55.8 µM
inactive: [1] | [7] | [4]

O=C1OC(=O)c2cccc3cccc1c23
active: [5] 15.5 µM | [6] 13.8 µM
inactive: [1] | [3]

C=CC(=C)CCC=C(C)C
inactive: [1] | [7] | [3] | [4]

O=C(Nc1ccc(Cl)c(Cl)c1)c1cc(Cl)cc(Cl)c1O
active: [2] 6.11 µM | [5] 4.86 µM | [6] 4.86 µM | [7] 1.95 µM | [3] 12.2 µM | [9] 4.86 µM | [4] 2.17 µM

CN1CCN(C2Cc3ccccc3Sc3ccc(Cl)cc32)CC1 (centres undefined)
inactive: [8]
active: [2] 5.96 µM | [5] 6.68 µM | [6] 9.44 µM | [9] 9.44 µM | [4] 9.44 µM

C1CC(COCC2CO2)CCC1COCC1CO1 (centres undefined)
inactive: [7] | [3]
active: [2] 30.6 µM | [5] 6.86 µM | [6] 19.3 µM | [4] 61.1 µM
